Screening data (PubChem)
Pf growth 96h = P. falciparum growth inhibition at 96 hours | actives 6.9% (n = 320,000) | Potency, µM (highest dose often 28.7 µM), for inactives: top-dose activity change, negative = inhibition, most hits filed as inhibitors | P. falciparum luciferase reporter growth, 96 h; note: potency is the fitted concentration of half-maximal effect; % is set by controls: 0 for no effect and ±100 for the full control effect
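Compounds incubated with erythrocytes infected by luciferase-expressing P. falciparum (2% hematocrit, 0.05% parasitemia final) for 96 hours, 37 C in 5% CO2. Growth inhibition scored as decreased luciferase luminescence.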
Shiga toxin inh = blocks Shiga toxin action in Vero cells; inhibition, % at 38.7 µM; actives 9.2% (n = 290,000); Vero cells, Shiga toxin protein synthesis inhibition reporter; in the data active = inhibition mostly above about 28%, no sharp cut-off; inactive = mostly below about 43%; note: 0% is about no effect
Pf growth 48h = inhibits P. falciparum growth in the first generation, 48 h | AID 504832 | Potency, µM (titrated, usually from 28.7 µM), without a hit: top-dose activity change, negative = inhibition, hits mostly inhibitors | P. falciparum luciferase growth in erythrocytes, 48 h | actives 5.9% (n = 310,000); note: potency is the fitted concentration of half-maximal effect; % is set by controls: 0 for no effect and ±100 for the full control effect
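Growth was read as firefly luciferase luminescence after a 48 h, 37 C, 5% CO2 exposure of compounds to reporter-bearing P. falciparum cultures (0.1% parasitemia, 2% hematocrit final) in Albumax-supplemented RPMI 1640.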
CHX counter = counter-screen hit for Shiga toxin inhibitors, cycloheximide. max response, %. AID 2314. actives 12% (n = 300,000). cell reporter, cycloheximide protein synthesis inhibition counterscreen; in the data active = max response mostly above about 13%, no sharp cut-off; inactive = mostly below about 14%; note: read at 38.3 µM for the half of the compounds with a filed dose; 0% is about no effect
HCV inh = HCV inhibition; Huh7.5.1 HCVcc-Cre infection, luciferase reporter, 44 h; Potency, µM (series often up to 41.8 µM), for inactives: top-dose activity change, negative = inhibition, actives largely listed as inhibitors; actives 3.4% (n = 340,000); note: potency is the fitted concentration of half-maximal effect; % is set by controls: 0 for no effect and ±100 for the full control effect
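Compounds are dispensed onto cells plated 4 h earlier at 1,000 per well, with HCVcc-Cre virus (about 0.5 moi) added next. Following 44 h of culture, luminescent signal is measured for 15 sec after 15 min with substrate at room temperature.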
HCMV inh = human cytomegalovirus inhibition; HFF cells, HCMV-luciferase reporter, 72 h; stronger effect = lower value; activity change, negative = inhibition, % at 57.5 µM; actives 4.5% (n = 410,000); AID 1259415; in the data active = activity change below about -60%; inconclusive = no clear call, values can overlap the other calls; inactive = above about -39%; note: % is set by controls: 0 for no effect and ±100 for the full control effect
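Inhibition of viral replication was scored as loss of reporter luminescence in HFFs infected with HCMV-luciferase (MOI 1 PFU/cell) for 72 h; compounds tested at 2 doses, normalized to buffer and Salinomycin controls.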
* marks the source's active call; other numbers are inactive results; i = inactive; ? = inconclusive; . = no result shown; [ ] = another dose, or the depositor's remark. Only some compounds are listed: those with a hit (about 21% of all), similar ones and a draw of the others. Unless noted, calls come from the whole dose curve; as a rule, active = well fitted inhibition curve with a large enough effect; inconclusive = small, poorly fitted or top-dose-only effect, or another doubt; inactive = no such curve, though single readings can be large or run the other way.

SMILES	Pf growth 96h	Shiga toxin inh	Pf growth 48h	CHX counter	HCV inh	HCMV inh
Cc1ccc(CN2C(=O)[C@H]3Cc4c([nH]c5ccccc45)C(C)(C)N3C2=O)cc1	.	.	.	.	.	0
Cc1ccccc1CNC(=O)c1ccc2nc(N3CCOCC3)sc2c1	17%	14	14%	2	-26%	57
FC(F)(F)c1nc(-c2cccnc2)ncc1-c1nnnn1-c1ccccc1	?	-15	18%	-3	?	-26
CCN1CCN(c2ccc(NC(=O)c3ccco3)cc2)CC1	5%	34*	86%	42*	-5%	-16
COc1ccc(-c2nn(-c3ccccc3)cc2/C=N/NC(=O)c2ccc(Br)o2)cc1	?	-3	?	3	?	-14
Cc1cc(C)c2c(-c3ccc(-c4ccc(C(F)(F)F)cc4)cc3)cc(=O)oc2c1	.	i	.	16	.	.
CCCNC(=O)C1(C)CCCN(C(=O)c2ccc(C)c(F)c2)C1 (stereo not given)	.	.	.	.	.	13
Fc1ccc(Nc2nc(-c3cccc(Cl)c3)c3c(n2)-c2ccccc2OC3)c(F)c1	.	.	.	.	.	-11
Cc1ccc(-c2cn3cccnc3n2)cc1NC(=O)c1ccc(Br)o1	?	-5	-14%	-2	2%	-10
COc1cccc(CNCCCSc2nnnn2C)c1OC	.	.	.	.	.	15
CCOC(=O)N1CCN(S(=O)(=O)N2CCCC(C(=O)NCCCN3CCCCC3)C2)CC1 (stereo not given)	31%	-10	6%	-2	15%	?
CCCN(CCC)S(=O)(=O)c1cccc(C(=O)N=c2sccn2C)c1	-39%	7	?	-2	?	39
COc1cccc(CN2CCNC(=O)C2CC(=O)N(C)CC2CCOCC2)c1 (stereo not given)	-30%	-14	6%	-1	17%	-8
Fc1ccc2[nH]c(-c3cccs3)cc2c1	.	.	.	.	.	-2
O=C(CNCc1cccs1)NC12CC3CC(CC(C3)C1)C2	5.9µM*	30	10%	14*	13%	-29
COc1ccc2c(CNCCc3ccccc3OC)c(C(=O)O)n(Cc3ccc(F)cc3Cl)c2c1	.	.	.	.	.	-108*
CC(Sc1nnc2c(n1)[nH]c1ccccc12)C(=O)N(C)C1CCCCC1 (stereo not given)	?	-9	?	-6	6.3µM*	-85*
CCOC(=O)c1c(NC(=O)c2ccoc2C)sc(C)c1C	.	-7	19%	-2	?	-15
Cc1nc(N)sc1-c1csc(Nc2ccc(Cl)cn2)n1	9%	48*	-83%	24*	8.9µM*	-18
O=C(COC(=O)c1cccs1)Nc1ccccc1	-14%	109*	-8%	51*	-3%	8
COCCN(C(=O)C(F)(F)F)C(C(=O)NC1CCCCC1)c1ccco1 (stereo not given)	12µM*	-8	-13%	2	15%	22
O=C(Cn1cc(/C=C\[N+](=O)[O-])c2ccccc21)Nc1ccccc1	?	-12	?	-8	?	?
CCOc1ccc(N(CC(=O)NCc2ccc(C)cc2)S(=O)(=O)c2c(C)noc2C)cc1	.	.	.	.	.	7
COc1ccc(Cn2c(=O)[nH]c3cc(C(=O)Nc4ccc(N5CCN(C)CC5)cc4)ccc32)cc1	?	-17	-21%	4	?	-26
Cc1noc(NS(=O)(=O)c2ccc(NC(=O)/C=C/c3ccccc3)cc2)c1C	.	.	.	.	4%	51
SMILES	Pf growth 96h	Shiga toxin inh	Pf growth 48h	CHX counter	HCV inh	HCMV inh
COc1ccc(OCc2nnc(SCC(=O)N3CCCCC3)o2)cc1	12µM*	-7	4%	0	16%	-15
CNC(=O)COc1coc(CN2CCN(c3ccccc3)CC2)cc1=O	-14%	-9	7%	-2	-3%	-5
CCOC(=O)c1cc(OC)c2cccc(CN3CCCC(C)(C(=O)NCCOC)C3)c2c1 (stereo not given)	.	.	.	.	.	136
C=CCn1c(CSc2nnc(-c3ccccc3)n2C)n[nH]c1=S	-20%	2	?	-6	6%	23
COc1cc(NC2c3ccccc3C(=O)N2c2ccc(C)cn2)cc(OC)c1OC (stereo not given)	13%	118*	?	48*	?	56
COc1cccc(N2CCN(C(=O)CCNS(=O)(=O)c3ccc(F)c(F)c3)CC2)c1	.	.	.	.	-26%	0
O=C(Nc1ccccc1)c1cccc(NC(=O)c2ccco2)c1	.	.	.	.	-10%	7
CCCSCCCNC(=O)CN1C(=O)COc2ccc(S(=O)(=O)N3CCC(C)CC3)cc21	.	.	.	.	.	-8
CC[C@]12CCCN3CCc4c(n(c5ccccc45)C(=O)C1)[C@@H]32	?	.	?	.	6.3µM*	47
COc1ccc2c(c1)C(c1cccs1)=NNC(c1ccncc1)=N2	?	-14	-4%	-4	11µM*	-16
CCOC(=O)C(=N/O)/C(C)=N/NC(=O)C(=O)Nc1ccc(Cl)cc1	-11%	2	43%	1	11µM*	-37
COc1ccc(Br)cc1/C=N/NC(=O)c1nc(-c2ccccc2)n2c1CCCCC2	7.4µM*	-1	.	-2	12%	-36
C/C=C/c1ccc(OCCCCn2cncn2)c(OC)c1	.	54*	30%	34*	-1%	12
COc1cc(/C=C2\SC(=S)N(NC(=O)c3ccccc3O)C2=O)ccc1O	-13%	-6	-8%	8	-15%	5
COc1ccc(C[C@@H]2CN3C(=NC[C@@H]3C)N2CCNC(=O)c2ccc(C)c(Br)c2)cc1	13µM*	-13	?	-1	-12%	-10
COc1cc(/C=N\Nc2nc3ccccc3o2)cc(OC)c1OC	19%	110*	42%	40*	?	9
COc1ccc(C2c3c(ncn(CCN4CCOCC4)c3=N)Oc3ccc4ccccc4c32)cc1OC (stereo not given)	0.59µM*	-25	4.1µM*	-2	?	-11
O=C(CN1C(=O)NC2(CCCCC2)C1=O)Nc1ccc2c(c1)CCC2	0%	22	-1%	12	?	8
COc1ccccc1C(=O)Nc1ccc2c(c1)nc(CCNC(=O)c1ccccc1)n2C	?	21	?	22	-32%	-19
CC(=O)Nc1ccc(C(=O)CSc2nnnn2C(C)C)cc1	?	81*	27%	21*	-1%	-19
Cc1ccccc1OCCCn1c(CCNC(=O)C2CCCCC2)nc2ccccc21	.	29	.	7	.	-14
Cc1ccc(CCNC(=O)C23CN(Cc4ccccc4)CC2C(c2cccc([N+](=O)[O-])c2)=NO3)cc1 (stereo not given)	?	8	2.9µM*	8	?	-3
COc1ccc(CNC(=O)C/C(C)=N/NC(=O)c2cnccn2)cc1	19%	71*	44%	45*	-7%	?
O=C(O)c1ccc(N=c2oc3cc(O)ccc3cc2C(=O)NCc2ccccc2)cc1	?	4	-28%	7	-5%	67
CSc1ccc(/C=C/C(=O)c2ccc(NC(C)=O)cc2)cc1	0.66µM*	59*	-4%	33*	-25%	54
CC(=O)Nc1ccc(S(=O)(=O)Nc2nc(C)nc3sc(C)c(C)c23)cc1	.	.	.	.	10%	-1
Cc1cccnc1NC(=O)c1ccc2nc(N)sc2c1	12%	73*	.	28*	-7%	3
